Assay results reported in PubChem BioAssay (EPA / NIEHS).
Results filed as inconclusive are left out. Active and inactive are the calls of the source. Rule for the calls, unless noted: active = hit-call score of the fitted dose curve at least 0.9, where 1 is the maximum; inactive = score below 0.9.

Columns and labels:
[1] = target: Hepatocyte nuclear factor 4-alpha (Homo sapiens) (UniProt P41235); experiment: ATG_HNF4a_TRANS: Attagene TRANS-FACTORIAL HepG2 Assay for human Hepatocyte Nuclear Factor 4 alpha (HNF4a) (AID 2282982; active = hit-call score of the fitted dose curve at least 0.9, where 1 is the maximum); details: HepG2 HNF4a transactivation reporter, mRNA readout
Outline: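 Gain-of-signal mRNA induction, relative to DMSO vehicle, was read after 24 h compound treatment of HepG2 cells bearing transfected GAL4-UAS reporters. Detection used RT-PCR, 6-FAM primer extension and capillary electrophoresis.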

[2] = ATG_M_06_TRANS: Attagene TRANS-FACTORIAL HepG2 Assay for M06 Transcription Factor (Internal Marker) (AID 2282983; active = hit-call score of the fitted dose curve at least 0.9, where 1 is the maximum;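 note: reporter transcript level by RT-PCR then capillary electrophoresis fluorescence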); details: HepG2 Attagene TRANS M06 internal marker reporter
Outline: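 Transfect HepG2 with MRTUs → dose compounds 24 h → isolate RNA, oligo(dT) RT → PCR with reporter primers → 6-FAM primer extension → HpaI digest → CE fragment analysis. Positive direction vs DMSO.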

[3] = ATG_M_32_TRANS: Attagene TRANS-FACTORIAL HepG2 Assay for M32 Transcription Factor (Internal Marker) (AID 2282984; active = hit-call score of the fitted dose curve at least 0.9, where 1 is the maximum;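 note: transcript level of a background control reporter unit measured by RT-PCR and capillary electrophoresis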); details: HepG2 Attagene TRANS M32 internal marker reporter
Outline: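 Capillary electrophoresis of 6-FAM-labelled reporter fragments gives the signal; data fitted for gain over DMSO negative control. Source: HepG2 cells bearing transient multiple reporter transcription units, 24 h exposure.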

[4] = target: Transcriptional activator Myb (Homo sapiens) (UniProt P10242); experiment: ATG_Myb_CIS: Attagene CIS-FACTORIAL HepG2 Assay for human Myeloblastosis (Myb) Proto-Oncogene Transcription Factor (AID 2282986); details: HepG2 Attagene CIS-FACTORIAL Myb reporter transcription; actives raise or lower the signal
Outline: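 HepG2 cells were transiently transfected with cis-regulated multiple reporter transcription units reflecting endogenous Myb activity, then exposed to compound for 24 hours. Reporter mRNA was measured by RT-PCR with capillary electrophoresis; bidirectional fitting versus DMSO baseline.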

[5] = target: Nuclear respiratory factor 1 (Homo sapiens) (UniProt Q16656); experiment: ATG_NRF1_CIS: Attagene CIS-FACTORIAL HepG2 Assay for human Nuclear Respiratory Factor 1 (NRF1) Orphan Gene (AID 2282987); details: HepG2 NRF1 cis-element reporter, Attagene multiplex; actives raise or lower the signal
Outline: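 HepG2 cells transiently transfected with multiple reporter transcription units under cis-regulatory promoter control, so endogenous transcription-factor activity is read. After 24 h compound exposure, reporter mRNA quantified by RT-PCR, fluorescent labelling, HpaI digestion and capillary electrophoresis; bidirectional fitting versus DMSO.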

[6] = ATG_NFI_CIS: Attagene CIS-FACTORIAL HepG2 Assay for human Nuclear Factor I (NFI) (AID 2282989); details: HepG2 cis-regulatory reporter, NFI response element transcription; actives raise or lower the signal
Outline: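 After transient transfection of HepG2 with cis-promoter reporter constructs and 24 h dosing, RNA is reverse-transcribed, amplified, 6-FAM end-labelled and HpaI-digested before capillary analysis. Bidirectional curve fitting against DMSO.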

[7] = target: Myc proto-oncogene protein (Homo sapiens) (UniProt P01106); experiment: ATG_Myc_CIS: Attagene CIS-FACTORIAL HepG2 Assay for human Myelocytomatosis (Myc) Proto-Oncogene Transcription Factor (AID 2282990); details: HepG2, Attagene cis-reporter transcription factor activity; actives raise or lower the signal
Outline: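 Read-out: fluorescent reporter mRNA fragments resolved by capillary electrophoresis after RT-PCR. Human HepG2 liver cells carried transfected cis-element reporter units and were dosed for 24 h. Gain or loss of signal fitted relative to DMSO baseline.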

[8] = ATG_NF_kB_CIS: Attagene CIS-FACTORIAL HepG2 Assay for human Nuclear Factor Kappa B (NF-kB) (AID 2282991); details: HepG2 Attagene cis-factorial NF-kB reporter mRNA; actives raise or lower the signal
Outline: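 HepG2 cells transiently transfected with multiplexed cis-element reporter units measuring endogenous transcription factor activity; reporter mRNA read 24 h after dosing by RT-PCR, fluorescent labelling, HpaI digestion and capillary electrophoresis. Bidirectional fit against DMSO baseline.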

[9] = ATG_NRF2_ARE_CIS: Attagene CIS-FACTORIAL HepG2 Assay for human Nuclear Factor Erythroid 2 Related Factor 2 (NFR2) response to Antioxidant Response Elements (ARE) (AID 2282992); details: HepG2 Attagene ARE/NRF2 reporter, transcription factor activity; actives raise or lower the signal
Outline: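 Transient MRTU transfection of HepG2; 24 h compound exposure; TriZol RNA, RT with oligo(dT), PCR, 6-FAM primer extension, HpaI cut, CE. Bidirectional fit vs DMSO.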

[10] = ATG_Oct_MLP_CIS: Attagene CIS-FACTORIAL HepG2 Assay for human Octamer-Binding Transcription Factor (Oct) (AID 2282993); details: HepG2 Attagene cis-factorial Oct reporter, mRNA; actives raise or lower the signal
Outline: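 Cells of the HepG2 line express promoter-controlled reporter sequences whose mRNA levels, after 24 h treatment, are measured by RT-PCR and capillary electrophoresis. Increases and decreases are scored relative to DMSO.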

[11] = target: Cellular tumor antigen p53 (Homo sapiens) (UniProt P04637); experiment: ATG_p53_CIS: Attagene CIS-FACTORIAL HepG2 Assay for human p53 Transcription Factor (AID 2282994); details: HepG2 p53 cis-element reporter, Attagene mRNA; actives raise or lower the signal
Outline: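 HepG2, transient MRTU transfection (cis promoter elements, endogenous TFs); 24 h dosing; RNA isolation, RT-PCR, 6-FAM primer extension, HpaI digest, CE fluorescence; bidirectional fit vs DMSO.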

[12] = BSK_3C_TissueFactor: BioMAP Diversity Plus: 3C Assay for Tissue Factor Biomarker Activity (AID 2282997); details: BioMAP 3C HUVEC, tissue factor biomarker readout; actives raise or lower the signal
Outline: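 ELISA read-out of Tissue Factor levels on human umbilical vein endothelium collected 24 h after chemical dosing. Gain or loss of signal was fitted relative to DMSO.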

[13] = BSK_3C_uPAR: BioMAP Diversity Plus: 3C Assay for Urokinase-type plasminogen activator receptor (uPAR) Biomarker Activity (AID 2282998); details: BioMAP 3C HUVEC, uPAR biomarker ELISA; actives raise or lower the signal
Outline: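 Endothelial primary cells of human umbilical vein origin received test chemical; 24 h later uPAR was assayed by ELISA. Fitting was bidirectional, DMSO as negative control.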

[14] = BSK_3C_VCAM1: BioMAP Diversity Plus: 3C Assay for Vascular cell adhesion molecule 1 (VCAM1) Biomarker Activity (AID 2282999); details: BioMAP 3C HUVEC, VCAM1 ELISA, cytokine-stimulated; actives raise or lower the signal
Outline: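 Human umbilical vein endothelial cells (3C system), biomarker read by ELISA 24 h after dosing; bidirectional fit against DMSO baseline. Cytotoxicity tracked by SRB total-protein staining in parallel cultures at biomarker time.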

[15] = BSK_4H_Eotaxin3: BioMAP Diversity Plus: 4H Assay for Eotaxin 3 Biomarker Activity (AID 2283000); details: primary human endothelial cells (HUVEC); actives raise or lower the signal;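 note: CCL26 protein level quantified by ELISA in parallel with SRB cytotoxicity check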
Outline: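 Chemicals were added to human umbilical vein endothelium cultures, and Eotaxin-3 was quantified by ELISA at 24 h. Values were derived by bidirectional fitting with DMSO serving as negative control and activity baseline.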

[16] = target: Nuclear receptor subfamily 4 group A member 2 (Homo sapiens) (UniProt P43354); experiment: ATG_NURR1_TRANS: Attagene TRANS-FACTORIAL HepG2 Assay for human Nuclear Receptor Related Protein 1 (NURR1) (AID 2282985; active = hit-call score of the fitted dose curve at least 0.9, where 1 is the maximum); details: HepG2 Attagene TRANS reporter, mRNA readout
Outline: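 HepG2 / transient MRTU transfection / 24 h compound exposure / RT-PCR + CE fluorescence of reporter mRNA / gain-of-signal vs DMSO.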

Measured: AC50

Transcriptional activator Myb (Homo sapiens), sequence (P10242 whole entry, looked up): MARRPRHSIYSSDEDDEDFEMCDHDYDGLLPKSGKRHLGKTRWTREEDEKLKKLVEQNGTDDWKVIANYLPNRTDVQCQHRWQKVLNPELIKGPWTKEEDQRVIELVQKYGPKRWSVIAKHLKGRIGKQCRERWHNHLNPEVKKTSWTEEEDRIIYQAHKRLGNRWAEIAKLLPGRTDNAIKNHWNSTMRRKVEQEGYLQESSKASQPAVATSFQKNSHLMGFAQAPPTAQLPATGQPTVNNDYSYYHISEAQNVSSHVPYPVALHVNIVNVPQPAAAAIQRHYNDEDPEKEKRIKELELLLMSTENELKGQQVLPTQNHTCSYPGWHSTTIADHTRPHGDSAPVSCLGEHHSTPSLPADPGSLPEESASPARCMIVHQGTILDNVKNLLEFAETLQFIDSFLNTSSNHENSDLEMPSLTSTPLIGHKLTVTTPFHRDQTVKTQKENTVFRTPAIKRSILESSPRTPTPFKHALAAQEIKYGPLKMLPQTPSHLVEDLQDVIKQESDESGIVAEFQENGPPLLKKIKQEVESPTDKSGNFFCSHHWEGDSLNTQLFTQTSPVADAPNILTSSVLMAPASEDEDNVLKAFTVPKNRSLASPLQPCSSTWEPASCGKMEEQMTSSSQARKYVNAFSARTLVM
Nuclear receptor subfamily 4 group A member 2 (Homo sapiens), sequence (P43354 whole entry, looked up): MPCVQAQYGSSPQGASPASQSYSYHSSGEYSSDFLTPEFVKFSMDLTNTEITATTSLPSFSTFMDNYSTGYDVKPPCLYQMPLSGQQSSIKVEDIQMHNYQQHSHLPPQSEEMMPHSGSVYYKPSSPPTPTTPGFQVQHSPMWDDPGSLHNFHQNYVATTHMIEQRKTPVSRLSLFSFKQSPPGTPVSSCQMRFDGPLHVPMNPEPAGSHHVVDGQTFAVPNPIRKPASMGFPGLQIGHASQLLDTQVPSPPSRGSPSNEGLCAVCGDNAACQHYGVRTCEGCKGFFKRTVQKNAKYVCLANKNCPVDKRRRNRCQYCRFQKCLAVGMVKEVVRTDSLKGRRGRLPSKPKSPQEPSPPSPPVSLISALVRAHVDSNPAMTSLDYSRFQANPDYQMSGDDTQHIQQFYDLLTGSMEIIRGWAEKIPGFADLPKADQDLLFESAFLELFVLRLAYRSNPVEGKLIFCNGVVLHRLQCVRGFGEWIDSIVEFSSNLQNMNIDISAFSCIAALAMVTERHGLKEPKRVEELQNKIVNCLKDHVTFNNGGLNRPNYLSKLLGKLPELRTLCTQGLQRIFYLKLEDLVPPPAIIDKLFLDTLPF
Cellular tumor antigen p53 (Homo sapiens), sequence (P04637 whole entry, looked up): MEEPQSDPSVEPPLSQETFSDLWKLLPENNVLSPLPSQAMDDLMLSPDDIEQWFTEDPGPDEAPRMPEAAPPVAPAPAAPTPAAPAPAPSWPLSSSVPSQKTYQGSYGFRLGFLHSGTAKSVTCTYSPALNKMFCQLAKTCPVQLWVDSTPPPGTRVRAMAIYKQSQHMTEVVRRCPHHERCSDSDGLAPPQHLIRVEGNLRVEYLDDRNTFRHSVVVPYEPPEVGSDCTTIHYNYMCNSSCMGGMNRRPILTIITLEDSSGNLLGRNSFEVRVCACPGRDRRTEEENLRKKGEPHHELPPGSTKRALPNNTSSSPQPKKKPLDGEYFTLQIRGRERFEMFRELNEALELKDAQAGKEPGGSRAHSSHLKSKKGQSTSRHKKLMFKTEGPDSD
Myc proto-oncogene protein (Homo sapiens), sequence (P01106 whole entry, looked up, the tested form may be a part): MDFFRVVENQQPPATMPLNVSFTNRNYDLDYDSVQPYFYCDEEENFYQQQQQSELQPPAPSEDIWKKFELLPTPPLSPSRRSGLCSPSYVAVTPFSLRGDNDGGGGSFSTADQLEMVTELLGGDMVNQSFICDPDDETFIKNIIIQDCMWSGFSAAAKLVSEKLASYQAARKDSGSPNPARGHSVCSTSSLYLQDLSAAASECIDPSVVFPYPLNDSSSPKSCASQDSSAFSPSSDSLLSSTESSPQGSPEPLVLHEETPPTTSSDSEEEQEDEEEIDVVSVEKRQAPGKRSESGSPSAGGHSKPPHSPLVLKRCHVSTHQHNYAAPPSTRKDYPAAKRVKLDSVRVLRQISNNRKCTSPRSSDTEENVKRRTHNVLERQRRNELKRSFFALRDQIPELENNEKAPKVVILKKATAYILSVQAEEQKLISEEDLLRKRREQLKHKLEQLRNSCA
Nuclear respiratory factor 1 (Homo sapiens), sequence (Q16656 whole entry, looked up): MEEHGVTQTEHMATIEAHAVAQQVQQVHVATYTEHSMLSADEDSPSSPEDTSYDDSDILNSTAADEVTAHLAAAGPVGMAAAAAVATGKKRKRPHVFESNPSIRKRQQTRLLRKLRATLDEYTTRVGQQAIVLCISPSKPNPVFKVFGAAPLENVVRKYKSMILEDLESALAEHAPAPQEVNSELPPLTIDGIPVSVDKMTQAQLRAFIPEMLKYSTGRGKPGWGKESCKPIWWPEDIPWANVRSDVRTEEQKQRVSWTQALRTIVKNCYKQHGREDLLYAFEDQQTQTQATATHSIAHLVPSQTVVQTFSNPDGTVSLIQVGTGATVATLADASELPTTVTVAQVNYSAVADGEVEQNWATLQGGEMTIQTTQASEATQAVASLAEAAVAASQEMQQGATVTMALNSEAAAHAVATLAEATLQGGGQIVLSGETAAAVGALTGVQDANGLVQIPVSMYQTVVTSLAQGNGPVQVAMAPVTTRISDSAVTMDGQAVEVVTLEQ
Hepatocyte nuclear factor 4-alpha (Homo sapiens), sequence (P41235 whole entry, looked up, the tested form may be a part): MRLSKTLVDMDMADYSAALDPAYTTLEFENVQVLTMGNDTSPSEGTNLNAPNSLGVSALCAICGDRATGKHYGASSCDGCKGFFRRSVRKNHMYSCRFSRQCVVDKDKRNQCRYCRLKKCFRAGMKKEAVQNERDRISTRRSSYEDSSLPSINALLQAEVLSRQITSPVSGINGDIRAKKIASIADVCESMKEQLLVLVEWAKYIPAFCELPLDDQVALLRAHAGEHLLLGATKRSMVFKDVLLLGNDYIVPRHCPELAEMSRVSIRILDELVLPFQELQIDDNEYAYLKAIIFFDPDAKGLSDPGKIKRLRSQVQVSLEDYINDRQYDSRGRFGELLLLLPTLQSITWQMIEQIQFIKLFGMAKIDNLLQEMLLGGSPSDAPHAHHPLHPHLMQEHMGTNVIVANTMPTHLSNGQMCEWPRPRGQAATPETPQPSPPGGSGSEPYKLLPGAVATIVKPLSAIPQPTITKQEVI

CC(=O)CC(N)=O
inactive: [1] | [2] | [3] | [4] | [5] | [6] | [7] | [8] | [9] | [10] | [11]

O=C(c1ccccc1)C1CCC1
inactive: [1] | [2] | [3] | [4] | [5] | [6] | [7] | [8] | [9] | [10]

O=c1c2ccccc2oc2ccccc12
active: [9] 26.9 µM | [12] 3.97 µM
inactive: [4] | [6] | [7] | [8] | [10] | [13] | [14] | [15]

CCCCCCOc1cc(C)c(O)c(C)c1C
active: [8] 16.5 µM
inactive: [1] | [2] | [16] | [4] | [6] | [7] | [10]

CCC(C)(C)C1CCCCC1OC(C)=O (stereo not drawn)
inactive: [2] | [3] | [16] | [4] | [5] | [6] | [7] | [10] | [11]
active: [9] 134 µM

C=CC(=O)OCCC(=O)O
inactive: [1] | [2] | [3] | [4] | [6] | [7] | [8] | [10] | [11]
active: [9] 43.2 µM

O=c1[nH]c(=O)c2[nH]c(=O)[nH]c2[nH]1
inactive: [2] | [16] | [4] | [5] | [6] | [7] | [8] | [9] | [10] | [11]

Cc1ccc(N)c([N+](=O)[O-])c1
inactive: [1] | [4] | [5] | [6] | [7] | [9] | [10]

CCCCCCCCCCOC(C)=O
inactive: [2] | [16] | [4] | [5] | [6] | [7] | [8] | [9] | [10]

NCCCN1CCN(CCCN)CC1
active: [9] 81.2 µM
inactive: [3] | [4] | [5] | [6] | [7] | [8] | [10] | [11]

CC(C)=CC1CC(C)CCO1 (stereo not drawn)
inactive: [2] | [4] | [5] | [6] | [7] | [8] | [9] | [10] | [11]

O=C1CC2CC1C1CCCC21 (stereo not drawn)
inactive: [3] | [4] | [5] | [6] | [7] | [8] | [10] | [11]
active: [9] 72.4 µM

C=CC(C)(C)C
inactive: [3] | [4] | [5] | [6] | [7] | [9] | [11]

Cc1cc(=O)n(-c2ccccc2)n1C
inactive: [2] | [3] | [16] | [4] | [5] | [6] | [7] | [8] | [9] | [10] | [11]

c1c[nH]cn1
inactive: [4] | [5] | [6] | [7] | [8] | [9] | [10] | [11]

Cc1cc(C)c(C)cc1C
inactive: [1] | [3] | [4] | [5] | [6] | [7] | [8] | [9] | [10] | [11]
